Assay results reported in paper PMC12864922, “TDP-43 directly inhibits mRNA accumulation in neurites through modulation of mRNA stability”.
Residue numbers refer to the chain shown, from its start. The full ranking holds about 9,900 sequences; the median of “r (bound/input frequency ratio)” is about 0.7, and the highest 2% start at about 6.5. Shown is part of a subset that was picked to be rich in the highest values.

B1: ENSMUSG00000061578.871|Ksr2 (ssRNA)
RNA: GGGAGUUCUACAGUCCGACGAUCGCUUCGAUAUCCGCAUGCUAUUAGGUCAGAGGUAUCAAUACAUCUCCGGAAACAUCGUCACAGAUACCUAGAGGUACUUCAUUGAUCCCUUGAAAAGCAUGUCUUAAUUCUGUUAAGAUGUCAAUCAAGAUUACACAUCUCACUGCUUCACAGGCCAUCAGGGCCCCAUUCUGAGGUCCUGGGACACUACCCAAACCCUAGCACUCUCCCAGUGACUCUCCUAUGAGUACAUAUGCCAUCCUGCUUCCUUUGUGGCAAAACCCUGGGUCACCCAGAGACACUCUUGCGGUCGCACUAGUGUGGAAUUCUCGGGUGUCAAGG
B2: ENSMUSG00000058297.471|Spock2 (ssRNA)
RNA: GGGAGUUCUACAGUCCGACGAUCGCUUCGAUAUCCGCAUGCUACGUUCCCUUGUUGCGGGCAGGAGAGGUAGGGCUGUGUUGGAAAGAGUUCAACCAAAUUACGGCAGCACCACAUCUUGCCGAGCCCUGGAGCUGCCCUACUAAGAGCCUCCUUAGCCCUGGGUGCUGGGAAGGAUGGUGUACGUUGGGGAAGUUUGAGGUUGGAGAGAGUAAAUGUGCCUUGAGAGACCACUCAGAGGUCCCAGGAGGAACGGGGGCGGGGCUUAGCCUGGGAGUUCUGGCAGGAGGCAAAGUUGGUGAGACUCUUGCGGUCGCACUAGUGUGGAAUUCUCGGGUGUCAAGG
B3: ENSMUSG00000058297.472|Spock2 (ssRNA)
RNA: GGGAGUUCUACAGUCCGACGAUCGCUUCGAUAUCCGCAUGCUACUUGUUGCGGGCAGGAGAGGUAGGGCUGUGUUGGAAAGAGUUCAACCAAAUUACGGCAGCACCACAUCUUGCCGAGCCCUGGAGCUGCCCUACUAAGAGCCUCCUUAGCCCUGGGUGCUGGGAAGGAUGGUGUACGUUGGGGAAGUUUGAGGUUGGAGAGAGUAAAUGUGCCUUGAGAGACCACUCAGAGGUCCCAGGAGGAACGGGGGCGGGGCUUAGCCUGGGAGUUCUGGCAGGAGGCAAAGUUGGUGAGAGUCCUGCUCUUGCGGUCGCACUAGUGUGGAAUUCUCGGGUGUCAAGG
B4: ENSMUSG00000058297.473|Spock2 (ssRNA)
RNA: GGGAGUUCUACAGUCCGACGAUCGCUUCGAUAUCCGCAUGCUAGCGGGCAGGAGAGGUAGGGCUGUGUUGGAAAGAGUUCAACCAAAUUACGGCAGCACCACAUCUUGCCGAGCCCUGGAGCUGCCCUACUAAGAGCCUCCUUAGCCCUGGGUGCUGGGAAGGAUGGUGUACGUUGGGGAAGUUUGAGGUUGGAGAGAGUAAAUGUGCCUUGAGAGACCACUCAGAGGUCCCAGGAGGAACGGGGGCGGGGCUUAGCCUGGGAGUUCUGGCAGGAGGCAAAGUUGGUGAGAGUCCUGGGACAUCUCUUGCGGUCGCACUAGUGUGGAAUUCUCGGGUGUCAAGG
B5: ENSMUSG00000058297.472|Spock2|27:31 (ssRNA)
RNA: B3 RNA with U70A, G71C, U72A, G73C, U74A
B6: ENSMUSG00000058297.474|Spock2 (ssRNA)
RNA: GGGAGUUCUACAGUCCGACGAUCGCUUCGAUAUCCGCAUGCUAAGGAGAGGUAGGGCUGUGUUGGAAAGAGUUCAACCAAAUUACGGCAGCACCACAUCUUGCCGAGCCCUGGAGCUGCCCUACUAAGAGCCUCCUUAGCCCUGGGUGCUGGGAAGGAUGGUGUACGUUGGGGAAGUUUGAGGUUGGAGAGAGUAAAUGUGCCUUGAGAGACCACUCAGAGGUCCCAGGAGGAACGGGGGCGGGGCUUAGCCUGGGAGUUCUGGCAGGAGGCAAAGUUGGUGAGAGUCCUGGGACAUCUUACCCUCUUGCGGUCGCACUAGUGUGGAAUUCUCGGGUGUCAAGG
B7: ENSMUSG00000058297.474|Spock2|15:19 (ssRNA)
RNA: B6 RNA with U58A, G59C, U60A, G61C, U62A
B8: ENSMUSG00000058297.470|Spock2|39:43 (ssRNA)
RNA: GGGAGUUCUACAGUCCGACGAUCGCUUCGAUAUCCGCAUGCUAUGCUCCCGUUCCCUUGUUGCGGGCAGGAGAGGUAGGGCACACAUGGAAAGAGUUCAACCAAAUUACGGCAGCACCACAUCUUGCCGAGCCCUGGAGCUGCCCUACUAAGAGCCUCCUUAGCCCUGGGUGCUGGGAAGGAUGGUGUACGUUGGGGAAGUUUGAGGUUGGAGAGAGUAAAUGUGCCUUGAGAGACCACUCAGAGGUCCCAGGAGGAACGGGGGCGGGGCUUAGCCUGGGAGUUCUGGCAGGAGGCAAAGUUGCUCUUGCGGUCGCACUAGUGUGGAAUUCUCGGGUGUCAAGG
B9: ENSMUSG00000058297.469|Spock2 (ssRNA)
RNA: GGGAGUUCUACAGUCCGACGAUCGCUUCGAUAUCCGCAUGCUACCUGCCUGCUCCCGUUCCCUUGUUGCGGGCAGGAGAGGUAGGGCUGUGUUGGAAAGAGUUCAACCAAAUUACGGCAGCACCACAUCUUGCCGAGCCCUGGAGCUGCCCUACUAAGAGCCUCCUUAGCCCUGGGUGCUGGGAAGGAUGGUGUACGUUGGGGAAGUUUGAGGUUGGAGAGAGUAAAUGUGCCUUGAGAGACCACUCAGAGGUCCCAGGAGGAACGGGGGCGGGGCUUAGCCUGGGAGUUCUGGCAGGAGGCACUCUUGCGGUCGCACUAGUGUGGAAUUCUCGGGUGUCAAGG
B10: ENSMUSG00000058297.471|Spock2|33:37 (ssRNA)
RNA: B2 RNA with U76A, G77C, U78A, G79C, U80A
B11: ENSMUSG00000058297.470|Spock2 (ssRNA)
RNA: B8 RNA with A82U, C83G, A84U, C85G, A86U
B12: ENSMUSG00000058297.473|Spock2|21:25 (ssRNA)
RNA: B4 RNA with U64A, G65C, U66A, G67C, U68A
B13: ENSMUSG00000058297.468|Spock2 (ssRNA)
RNA: GGGAGUUCUACAGUCCGACGAUCGCUUCGAUAUCCGCAUGCUACGUGUUCCUGCCUGCUCCCGUUCCCUUGUUGCGGGCAGGAGAGGUAGGGCUGUGUUGGAAAGAGUUCAACCAAAUUACGGCAGCACCACAUCUUGCCGAGCCCUGGAGCUGCCCUACUAAGAGCCUCCUUAGCCCUGGGUGCUGGGAAGGAUGGUGUACGUUGGGGAAGUUUGAGGUUGGAGAGAGUAAAUGUGCCUUGAGAGACCACUCAGAGGUCCCAGGAGGAACGGGGGCGGGGCUUAGCCUGGGAGUUCUGGCAGCUCUUGCGGUCGCACUAGUGUGGAAUUCUCGGGUGUCAAGG

Target: TDP-43 (Homo sapiens, UniProt Q13148 1-414)
Sequence (Q13148 whole entry): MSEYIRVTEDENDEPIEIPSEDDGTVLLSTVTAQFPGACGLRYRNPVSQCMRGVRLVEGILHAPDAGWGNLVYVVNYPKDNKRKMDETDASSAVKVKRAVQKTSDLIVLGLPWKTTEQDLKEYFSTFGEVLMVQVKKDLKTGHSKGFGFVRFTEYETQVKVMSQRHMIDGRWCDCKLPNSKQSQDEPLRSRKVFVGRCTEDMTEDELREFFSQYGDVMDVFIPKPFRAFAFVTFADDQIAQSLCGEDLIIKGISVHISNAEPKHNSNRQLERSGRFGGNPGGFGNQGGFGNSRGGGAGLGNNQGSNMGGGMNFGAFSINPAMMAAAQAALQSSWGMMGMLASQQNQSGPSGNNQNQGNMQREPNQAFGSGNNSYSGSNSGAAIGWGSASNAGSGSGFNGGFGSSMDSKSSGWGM
Assay: RNA Bind-n-Seq with designed 260-mer pool; 25 mM Tris-HCl, 150 mM KCl, 3 mM MgCl2, BSA (printed 500 mg/mL), 20 units/mL SUPERase IN; pH not stated; 500 nM RNA pool, 1 h, 4 C; TDP-43 5, 50, 500 nM; high values mean tight binding
Details: protein: recombinant; tags: SBP (GST cleaved off with PreScission; pGEX-GST-SBP)
Summary of the method: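 Binding (R) is the ratio of each oligo's mapped-read-normalized abundance in the bound fraction to its abundance in the input. To obtain it, SBP-tagged recombinant TDP-43 (5, 50 or 500 nM) on streptavidin beads was incubated with 500 nM of an in vitro-transcribed 260-nt 3′ UTR oligo pool for 1 h at 4 °C in 25 mM Tris-HCl, 150 mM KCl, 3 mM MgCl2, BSA and SUPERase IN. The RNA retained after washing was released with biotin, then reverse transcribed, amplified by PCR and sequenced.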

In order of falling binding signal:
1. B11  8.94 R (bound/input frequency ratio)
2. B3  7.38 R (bound/input frequency ratio)
3. B2  7.28 R (bound/input frequency ratio)
4. B4  6.95 R (bound/input frequency ratio)
5. B6  5.67 R (bound/input frequency ratio)
6. B8  5.26 R (bound/input frequency ratio)
7. B5  4.63 R (bound/input frequency ratio)
8. B10  4.19 R (bound/input frequency ratio)
9. B12  3.59 R (bound/input frequency ratio)
10. B13  3.47 R (bound/input frequency ratio)
11. B7  3.2 R (bound/input frequency ratio)
12. B9  2.58 R (bound/input frequency ratio)
13. B1  0.301 R (bound/input frequency ratio)
